# BLM inh – blocks DNA unwinding by human BLM helicase | P54132 | recombinant BLM DNA unwinding, fluorescence dequenching | Potency, µM (top dose mostly 56.1 µM), usual class: inhibitors | 350,000 compounds, 0.2% hits | AID 2528; further: nearly all actives have a fitted effect of over 35% in size
# TDP1 inh – TDP1 (human) enzyme inhibition. Q9NUW8. recombinant TDP1, AlphaScreen DNA substrate cleavage. Potency, µM (titrated, usually from 130 µM), hits mostly inhibitors. 350,000 compounds, 0.28% hits. AID 485290; further: nearly all actives have a fitted effect of over 40% in size
#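 AlphaScreen read-out: signal falls as enzyme removes the 3' tyrosine-FITC from a 5'-biotinylated DNA oligo (15 nM, 5 min, RT). Enzyme was E. coli-made recombinant Tdp1 at 1 nM, exposed to compound for 15 min beforehand; beads 10 ug/ml, 10 min.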
# RECQ1 inh – RECQ1 (human) helicase inhibition. RECQ1 DNA unwinding, red fluorescence kinetic read. Potency, µM (titrated, usually from 57.3 µM), hits mostly inhibitors. P46063. 240,000 compounds, 0.54% hits; further: nearly all actives have a fitted effect of over 30% in size
#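 50 nM RECQ1T1 preincubated 15 min with compound in Tris pH 8.0 buffer with MgCl2, DTT, Tween-20 and 2.5 ug/ml poly(dI-dC); started with 200 nM TAMRA/BHQ-2 forked duplex and 2 mM ATP. Unwinding read as fluorescence (525/598 nm), two reads 2 h apart.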
# APE1 inh – APE1 (human) endonuclease inhibition; recombinant APE1, TAMRA/BHQ-2 abasic DNA cleavage fluorescence; Potency, µM (top dose mostly 65.8 µM), hits mostly inhibitors; P27695; AID 2517; 350,000 compounds, 0.35% hits; further: nearly all actives have a fitted effect of over 55% in size
# Target sequence (P27695 whole entry, looked up): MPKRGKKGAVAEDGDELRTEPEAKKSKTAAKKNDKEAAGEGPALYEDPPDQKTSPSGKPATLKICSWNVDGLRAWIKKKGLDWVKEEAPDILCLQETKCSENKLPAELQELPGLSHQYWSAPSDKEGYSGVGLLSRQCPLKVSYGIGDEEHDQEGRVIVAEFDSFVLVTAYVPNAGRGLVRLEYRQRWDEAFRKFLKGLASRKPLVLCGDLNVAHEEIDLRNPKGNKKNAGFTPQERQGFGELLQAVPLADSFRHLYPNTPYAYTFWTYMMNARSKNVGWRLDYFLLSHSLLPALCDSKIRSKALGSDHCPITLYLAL
#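 Substrate: short duplex with […] THF abasic site, 5'-TAMRA and 3'-BHQ-2, 50 nM final. APE1 at 0.75 nM, preincubated 15 min RT with compound. Fluorescence increase from first to third read measured activity.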
# RGS4 inh – inhibitors of human regulator of G protein signaling 4. Transcreener GDP fluorescence polarization, RGS4-accelerated GTP hydrolysis. P49798. Potency, µM (doses to about 114 µM), hits mostly inhibitors. AID 504845. 390,000 compounds, 0.039% hits; further: nearly all actives have a fitted effect of over 75% in size
# Target sequence (P49798 whole entry, looked up): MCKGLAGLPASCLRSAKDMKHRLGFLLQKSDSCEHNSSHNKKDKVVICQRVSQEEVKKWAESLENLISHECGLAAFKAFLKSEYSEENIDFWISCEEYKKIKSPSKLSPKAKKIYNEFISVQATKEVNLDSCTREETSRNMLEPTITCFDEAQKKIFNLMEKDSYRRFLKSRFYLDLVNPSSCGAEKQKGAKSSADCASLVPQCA
#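 MLSMR compounds (23 nl, pin-transferred) preincubated 10 min at room temperature with a 500nM (2x) first reagent, then RGS4 at 900nM (2x) plus Transcreener GDP mix added; fluorescence polarization (620/688 nm) read before and after 90 min at 30 °C.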
# GCN5L2 inh-1 – blocks human GCN5L2 histone acetyltransferase | Q92830 | GCN5L2 HAT assay, ThioGlo1 CoA-SH fluorescence | Potency, µM (top dose mostly 58.9 µM), most hits filed as inhibitors | 390,000 compounds, 0.21% hits | AID 504327
#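 ThioGlo1-coupled HAT assay: 20nM GCN5L2, 70uM acetyl-CoA, 75uM H3(1-25) peptide, pH 7.5. Fluorescence read at 340/540nm at start and after 20 min at room temperature.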
# GCN5L2 inh-2 – confirmation of human GCN5L2 histone acetyltransferase inhibitors | Potency, µM, usual class: inhibitors | AID 588347 | GCN5L2 HAT, ThioGlo1 CoA fluorescence, 20 min | shares compounds with GCN5L2 inh-1 | 140 compounds, 70% hits
# Hits are given with their value; i = inactive; ? = inconclusive; nt = no result shown; [ ] = another dose, or the depositor's remark. Rows were chosen to be rich in hits. Some 0.87% of all compounds tested hit in one or more screens of this group. The call rests on the fitted dose curve; in most records, active means well fitted curve in the direction sought with a large enough effect; inconclusive means small, poorly fitted or top-dose-only effect, or another doubt; inactive means no such curve, though single readings can be large; an effect the other way counts as inactive or inconclusive.
SMILES,BLM inh,TDP1 inh,RECQ1 inh,APE1 inh,RGS4 inh,GCN5L2 inh-1,GCN5L2 inh-2
CCc1ccc(S(=O)(=O)/N=C2/C=C(Sc3ncn[nH]3)C(=O)c3ccccc32)cc1,22.4µM,i,?,?,i,31.6µM,4.57
CC1CC=CC2C1C(=O)N(Cc1ccccc1)C2c1ccc(F)c(-c2ccc(N(C)C)cc2)c1 (stereo not drawn),i,i,i,i,i,nt,nt
Cc1cccc(C)c1-n1cccc1/C=C1\SC(=S)N(c2cccc(C(=O)O)c2)C1=O,i,i,i,i,i,31.6µM,20.4
Cc1ccc(S(=O)(=O)/N=C2/NC(=O)/C(=C\c3cc(Br)cc(Br)c3O)S2)cc1,?,i,nt,i,?,15.8µM,11.5
Cc1cccc(Nc2nc(N)c([N+](=O)[O-])c(NCCO)n2)c1,i,i,i,i,i,i,nt
O=C(O)C1=CC[C@@H](c2ccc(Cl)cc2)N(S(=O)(=O)c2ccc(Cl)cc2)[C@H]1c1ccc(Br)cc1,nt,i,nt,i,i,25.1µM,18.2
N#Cc1c(-c2ccc(Br)cc2)no[n+]1[O-],nt,nt,nt,i,nt,nt,nt
CCOC(=O)c1nn(-c2ccccc2)c(=O)cc1OCC(=O)Nc1cccc(OC)c1,nt,i,nt,i,i,i,nt
Cc1ccc(N2C(=O)C3C4C=CC(CC4)C3C2=O)cc1[N+](=O)[O-] (stereo not drawn),i,nt,nt,i,i,?,16.2
COC(=O)C1=C(C(=O)OC)[C@@H]2N(C)c3ccc(OC)cc3[C@@]23C[C@@H](C(=O)OC)N(S(=O)(=O)c2ccc4c(c2)OCCN4C)C3=N1,i[12.4 µM],i[12.3 µM],i[11.5 µM],i[12.4 µM],nt,nt,nt
ClC(Cl)(c1nnnn1-c1ccccc1)c1nnnn1-c1ccccc1,i,i,i,i,i,22.4µM,8.13
CCOC(=O)c1c(-c2ccco2)csc1NC(=O)COC(=O)c1cnccn1,nt,?,nt,i,?,11.2µM,?
Cc1cc2nc(-c3ccc[nH]c3=O)[nH]c2cc1C,i,nt,nt,i,i,28.2µM,36.3
CCN(CC)Cc1c(O)ccc2c(=O)c(Oc3ccccc3OC)coc12,i,i,i,i,i,?,?
Cc1ccccc1N1C(=O)c2cc(N)ccc2N/C1=C\F,i,nt,nt,nt,nt,i,nt
O=C(C1CCC1)N1CCc2cc(S(=O)(=O)NC3CCCC3)ccc21,i,i,i,i,i,i,nt
O=C(CN1C(=O)/C(=C/c2ccco2)SC1=S)Nc1ccc(C(=O)O)c(O)c1,i,nt,nt,?,i,?,nt
COc1ccc(CNc2nc(NCc3ccc(OC)cc3)c3ncn(C(C)C)c3n2)cc1,i,i,i,?,nt,i,nt
CC1=NN(c2cccc(C(=O)O)c2)C(=O)/C1=C\C=C\c1ccco1,i,i,i,i,i,?,?
O=C1NC(=Nc2ccc(O)cc2)S/C1=C/c1ccco1,i,i,i,?,i,i,nt
CC1(OC(=O)c2ccco2)C(=O)C=C2C=C(C3CC3)OC=C2C1=O (stereo not drawn),i,i,i,i,?,nt,nt
O=C(O)CCc1nn2cc(-c3ccccc3)nc2[nH]c1=O,i,i,i,i,i,?,32.4
Cc1ccc(S(=O)(=O)/N=C2/NC(=O)/C(=C/c3cccnc3)S2)cc1,i,i,i,i,i,i,nt
CCOc1cc(/C=C2\C(=O)N(c3nc(-c4ccc(Br)cc4)cs3)N=C2c2ccccc2)ccc1O,?,i,i,i,?,?,5.13
CCOC(=O)c1ccc(N2C(=O)c3n[nH]c(-c4ccco4)c3C2c2ccccc2OC)cc1 (stereo not drawn),i,i,nt,nt,i,i,nt
SMILES,BLM inh,TDP1 inh,RECQ1 inh,APE1 inh,RGS4 inh,GCN5L2 inh-1,GCN5L2 inh-2
CN=c1nc(-c2ccccc2)n(-c2ccccc2)s1,nt,i,i,i,3.77µM,2.24µM,2.57
CC(C)(C)c1cc(-c2csc(Nc3ccccc3)[n+]2Cc2ccc(C(=O)O)cc2)cc(C(C)(C)C)c1O,i,i,i,i,i,22.4µM,18.2
COC(=O)c1ccc2c(c1O)C(=O)c1ccccc1C2=O,i,i,i,i,i,i,nt
Cc1ccc(-c2cnc(-c3ccncc3)o2)cc1,i,i,i,i,i,?,18.2
CC1CCCN(C(=S)SCC(=O)O)C1 (stereo not drawn),i,i,i,i,i,i,nt
Cc1ccc(NS(=O)(=O)c2ccc3c(c2)CC(=O)N3C)cc1C,nt,i,nt,nt,nt,nt,nt
CSc1ccc(/C=N/Nc2cccc(C(=O)O)c2)cc1,i,1.12µM,31.6µM,2.24µM,i,?,?
N#Cc1c(-c2ccccc2)nc(SCc2cccc(Cl)c2)[nH]c1=O,i,nt,nt,i,i,?,18.2
Cc1ccc(S(=O)(=O)N2[C@@H](c3ccccc3F)C(C(=O)O)=CC[C@H]2c2ccc(Cl)c(Cl)c2)cc1,nt,i,nt,i,i,28.2µM,?
CC(=O)c1cccc(NC(=O)C2C(c3ccccc3)C2(Cl)Cl)c1 (stereo not drawn),i,i,i,i,i,i,nt

# Screening data: PubChem, National Center for Advancing Translational Sciences (NCATS)
